MITF primary – MITF inhibitors, primary screen, biochemical, AlphaScreen, human. AID 1259374, 2018. hit rate 0.91% among 650,000. inhibition, % at 2.6 µM. AlphaScreen MITF homodimerization, bead proximity signal; in the data active = inhibition above about 50%;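 note: 0% = vehicle wells with protein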
GPR151 ag – activators of human GPR151, primary screen, cell-based, PathHunter beta-arrestin, luminescence | G-protein coupled receptor 151 (Homo sapiens), Q8TDV0 | PathHunter beta-arrestin GPR151 cells | activation, % at 11.2 µM | hit rate 1% among 650,000 | AID 1508602, 2020; in the data active = activation above about 4.9%;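 note: 0% = median of compound wells and 100% = cells with positive control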
FBW7 activator – FBW7 E3 ligase activators, primary screen, biochemical, AlphaScreen, human; AID 1259310, 2017; F-box/WD repeat-containing protein 7 (Homo sapiens), Q969H0; normalized activity (activation), % at 26.1 µM; hit rate 0.13% among 650,000; AlphaScreen FBW7–phospho-cyclin E peptide binding, activator screen; in the data active = normalized activity above about 1.9%;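 note: purified mutant Fbw7 with reduced substrate affinity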
TEAD-YAP inh – TEAD-YAP interaction inhibition, primary screen, TEAD-YAP interaction inhibitor project, luminescence, HEK-TIYL cells. TEAD-Gal4/YAP UAS-luciferase luminescence. inhibition, % at 9.12 µM. hit rate 1.4% among 640,000; in the data active = inhibition above about 32%;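 note: 0% = median of test compound wells and 100% = reference inhibitor wells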
GPR151 conf act – GPR151 activators, triplicate retest, confirmation, cell-based, PathHunter beta-arrestin, luminescence. shares compounds with GPR151 ag. GPR151 PathHunter beta-arrestin cells, 90 min; % of EA-reagent control over plate median. activation, % at 11.2 µM. AID 1508609, 2020. 6,700 tested, under 10 active;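 active = mean percent activation across replicates above the confirmation screen cutoff of 4.91%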
GPR119 counter – GPR119 activators in beta-arrestin cells, counter-screen for GPR151 activator project, cell-based, PathHunter beta-arrestin, luminescence, triplicate; hit rate 0.3% among 6,700; activation, % at 11.2 µM; shares compounds with GPR151 ag; 90 min; 0 = compound-well median, 100 = enzyme-acceptor control; AID 1508611, 2020;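 active = mean percent activation in the counterscreen above 29.09%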;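 note: counterscreen on off-target GPR119 to flag nonselective hits from the GPR151 activator screen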
Target sequence (Q8TDV5 whole entry, looked up): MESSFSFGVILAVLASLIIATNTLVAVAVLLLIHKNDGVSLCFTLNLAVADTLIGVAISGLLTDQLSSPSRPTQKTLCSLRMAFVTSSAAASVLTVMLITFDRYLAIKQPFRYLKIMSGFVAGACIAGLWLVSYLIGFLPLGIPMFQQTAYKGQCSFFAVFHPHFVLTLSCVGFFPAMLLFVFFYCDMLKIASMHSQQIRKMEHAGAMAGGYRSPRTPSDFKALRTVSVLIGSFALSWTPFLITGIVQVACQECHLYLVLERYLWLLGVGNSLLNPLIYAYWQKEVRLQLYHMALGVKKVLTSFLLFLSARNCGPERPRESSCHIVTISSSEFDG
Numbers without * were called inactive. Most compounds without a hit are left out; they make up all but 3.4% or so of the library.

What do the screens show for `COc1ccc(-c2csc(Nc3ccccc3)n2)cc1F`?
MITF primary: 6.7; GPR151 ag: 6.5*; FBW7 activator: 0.0; TEAD-YAP inh: -68.1; GPR151 conf act: 2.2; GPR119 counter: 0.8

What do the screens show for `COc1ccc2c(COC(=O)c3ccc(-n4nc(C)cc4C)cc3)cc(=O)oc2c1`?
MITF primary: -1.1; GPR151 ag: -0.7; FBW7 activator: -0.1; TEAD-YAP inh: 1.4

How did O=C(O)c1ccc(Cn2c(SCc3cc(=O)n4cc(Br)ccc4n3)nc3ccsc3c2=O)cc1 do in these assays?
MITF primary: 5.3; GPR151 ag: 7.3*; FBW7 activator: 0.0; TEAD-YAP inh: -17.8; GPR151 conf act: 0.7; GPR119 counter: 16.0

Results for O=C1c2cccnc2C(=O)N1Cc1ccc(S(=O)(=O)N2CCCc3ccccc32)cc1 ?
MITF primary: 6.2; GPR151 ag: 5.9*; FBW7 activator: -0.1; TEAD-YAP inh: 2.3; GPR151 conf act: 0.3; GPR119 counter: -3.0

What do the screens show for `COc1cccc(CN2CCNC(=O)C2CC(=O)NCCSC)c1OC` (stereo unspecified)?
MITF primary: 4.8; GPR151 ag: -0.5; FBW7 activator: 0.0; TEAD-YAP inh: 1.6

How did CC1(C)CC(=O)C=C(NNC(=O)c2ccc(O)cc2)C1 do in these assays?
MITF primary: -16.0; GPR151 ag: 0.3; FBW7 activator: 0.0; TEAD-YAP inh: 3.9

What do the screens show for `CCOc1ccc2nc(N3CCN(C(=O)C(C)C)CC3)sc2c1`?
MITF primary: 12.8; GPR151 ag: 1.0; FBW7 activator: 0.0; TEAD-YAP inh: -11.2

What do the screens show for `Cc1c(C(=O)CSc2ccc(F)cc2F)sc2ncnn12`?
MITF primary: 10.3; GPR151 ag: 5.9*; FBW7 activator: 0.0; TEAD-YAP inh: -7.6; GPR151 conf act: 0.2; GPR119 counter: 7.0

Results for CCCS(=O)(=O)c1c(S(=O)(=O)CCC)c2ccc(C(C)=O)cn2c1C(=O)c1ccc(OC)cc1 ?
MITF primary: -1.2; GPR151 ag: 6.1*; FBW7 activator: 0.1; TEAD-YAP inh: -3.3; GPR151 conf act: 1.3; GPR119 counter: 17.9

What do the screens show for `CCNc1nc(NC(C)(C)C)nc(Oc2ccc(=O)[nH]n2)n1`?
MITF primary: -6.6; GPR151 ag: 5.1*; FBW7 activator: -0.3; TEAD-YAP inh: 9.2; GPR151 conf act: 0.5; GPR119 counter: -3.8

What do the screens show for `COCCn1c(SCC(=O)N2CCCC2=O)nnc1-c1ccncc1`?
MITF primary: 8.7; GPR151 ag: 5.3*; FBW7 activator: -0.1; TEAD-YAP inh: 11.8; GPR151 conf act: -1.2; GPR119 counter: 0.5

Results for COc1ccc(S(=O)(=O)Nc2ccccc2C(=O)NC(C)C)cc1OC ?
MITF primary: -1.6; GPR151 ag: 18.4*; FBW7 activator: -0.1; TEAD-YAP inh: -0.5; GPR151 conf act: 0.5; GPR119 counter: 6.1

What do the screens show for `COc1ccc(OC)c(C(=O)CC2(O)C(=O)Nc3ccc(Br)cc32)c1` (stereo unspecified)?
MITF primary: -2.9; GPR151 ag: 5.8*; FBW7 activator: -0.2; TEAD-YAP inh: -16.6; GPR151 conf act: 0.5; GPR119 counter: -5.5

What do the screens show for `Cc1ccc(C(C)(C)C)c(OCCCn2ccnc2)c1`?
MITF primary: 22.4; GPR151 ag: -0.8; FBW7 activator: -0.2; TEAD-YAP inh: -13.7

Results for COc1ccc(S(=O)(=O)NCC2CCCN(C(=O)c3sccc3C)C2)cc1 (stereo unspecified) ?
MITF primary: -10.4; GPR151 ag: 5.5*; FBW7 activator: 0.2; TEAD-YAP inh: 17.2; GPR151 conf act: 1.4; GPR119 counter: 8.3

Results for O=S(=O)(NCC(c1ccco1)N1CCc2ccccc21)c1ccc(F)cc1 (stereo unspecified) ?
MITF primary: 3.3; GPR151 ag: 9.1*; FBW7 activator: -0.1; TEAD-YAP inh: 4.0; GPR151 conf act: -0.6; GPR119 counter: -8.3

What do the screens show for `CC1=CC(C)(C)N(S(=O)(=O)c2ccc(C)cc2)c2ccc(Cl)cc21`?
MITF primary: -5.7; GPR151 ag: -0.1; FBW7 activator: 0.0; TEAD-YAP inh: 27.3

How did CN1CCN(CCCOc2cccc(C(C)(C)C)c2)CC1 do in these assays?
MITF primary: 10.2; GPR151 ag: -1.6; FBW7 activator: 0.0; TEAD-YAP inh: -6.8

How did O=C(CCc1nnc(C2(c3ccc(Cl)cc3)CCC2)o1)NCc1cccnc1 do in these assays?
MITF primary: 4.1; GPR151 ag: 4.9*; FBW7 activator: 0.0; TEAD-YAP inh: -1.4; GPR151 conf act: -0.7; GPR119 counter: -9.3

What do the screens show for `COc1ccccc1NC(=O)Nc1ccnn1C1CCN(C(=O)C2CCCCC2)CC1`?
MITF primary: -6.9; GPR151 ag: -0.8; FBW7 activator: 0.2; TEAD-YAP inh: -9.0

What do the screens show for `COc1ccc(OC)c(NC(=O)c2ccc(C)cc2)c1`?
MITF primary: -1.9; GPR151 ag: -0.4; FBW7 activator: -0.1; TEAD-YAP inh: -9.2

Results for O=c1oc2cc(O)ccc2cc1S(=O)(=O)c1ccc(Br)cc1 ?
MITF primary: 1.9; GPR151 ag: -0.8; FBW7 activator: 0.1; TEAD-YAP inh: 9.8

Results for O=C(O)[C@H](Cc1ccccc1)NS(=O)(=O)c1ccc(F)cc1 ?
MITF primary: 15.9; GPR151 ag: -0.3; FBW7 activator: 0.0; TEAD-YAP inh: -2.4

Results for CN(CCC#N)c1ncnc2c1oc1ccccc12 ?
MITF primary: -6.5; GPR151 ag: 10.5*; FBW7 activator: -0.1; TEAD-YAP inh: -8.7; GPR151 conf act: 0.0; GPR119 counter: 4.2

Results for COc1ccc(NC(=O)CSc2nc3ccccc3o2)cc1 ?
MITF primary: -2.6; GPR151 ag: 2.6; FBW7 activator: 0.6; TEAD-YAP inh: -54.8

Results for N#Cc1c(-c2ccccc2)cc(-c2ccccc2)nc1SCc1ccc(Cl)cc1 ?
MITF primary: -0.6; GPR151 ag: 5.5*; FBW7 activator: 0.0; TEAD-YAP inh: 2.0; GPR151 conf act: 0.6; GPR119 counter: -6.0

Results for Cc1ccc2c(c1)-c1c(cnn1CC(=O)NCCN(C)C)CO2 ?
MITF primary: -0.3; GPR151 ag: 10.6*; FBW7 activator: 0.0; TEAD-YAP inh: -0.8; GPR151 conf act: -0.2; GPR119 counter: 5.3
